Measurements: PubChem BioAssay AID1347131 (National Center for Advancing Translational Sciences (NCATS), 2019)
Among all 410,000 compounds or so, about 2,000 (0.49%) were called active. Where a call stands in place of a potency, no number is given. Inconclusive results (about 8%) are left out. The call rests on the fitted dose curve; tested in HEK293 reporter line. The sample as a whole holds a higher share of actives than the screen did.

experiment: qHTS Assay for Foot and Mouth Disease Virus Antivirals: Primary Screen against the MLPCN compound library; details: FMDV antiviral cell-based qHTS; series mostly up to 57.9 µM; further: nearly all actives have a fitted effect of over 55% in size
Potency means the concentration at half of the fitted maximal effect.

| Structure (SMILES) | Potency |
| --- | --- |
| CCc1ccc(-n2c(=O)c3c4c(sc3n(CC(=O)N3CCCCC3CC)c2=O)CCC4)cc1 (stereo not drawn) | inactive |
| CS(=O)(=O)c1ccc(C(=O)Nc2ccc(-c3nc4ccccc4[nH]3)cc2)cc1 | inactive |
| O=c1c2cnn(-c3ccccc3)c2ncn1Cc1ccccc1 | inactive |
| O=C(c1ccc(=O)n(Cc2ccccc2)n1)N1CCN(C/C=C/c2ccccc2)CC1 | 15.8 µM (active) |
| Cc1ccc(S(=O)(=O)c2c(C)nn(C(C)(C)C)c2OC(=O)C(C)(C)C)cc1 | inactive |
| CC12C(=O)N(c3cccc(OC(=O)c4ccco4)c3)C(=O)C1C1c3ccccc3C2c2ccccc21 (stereo not drawn) | inactive |
| Cc1ccccc1-n1c(SCc2c(C)noc2C)nnc1-c1c[nH]c2ccccc12 | inactive |
| Cc1nn(Cc2ccc(Cl)cc2)c(=O)n1N(C)c1ncc(C(F)(F)F)cc1Cl | inactive |
| COc1ccc(CCNC(=O)CSc2nnc(-c3ccccc3)c3ccccc23)cc1OC | inactive |
| CN(C)Cc1n[nH]c(=O)c2ccccc12 | inactive |
| CCOC(=O)/C=C/C(=O)Nc1ccc(S(=O)(=O)N2CCCCCC2)cc1 | inactive |
| COc1ccccc1NC(=O)c1c(N=Cc2cccc([N+](=O)[O-])c2)cnn1C | inactive |
| CSc1ccccc1NC(=O)CSCc1ccc(Br)cc1 | inactive |
| Cc1cc(C)cc(NC(=O)c2ccc3c(c2)nnn3C2CCCC2)c1 | inactive |
| Cc1nn2cc(-c3ncc(C(F)(F)F)cc3Cl)cnc2c1Br | 8.91 µM (active) |
| COc1ccccc1CN1C(=O)c2cccc3cccc(c23)C1=O | inactive |
| Cn1c(=O)[nH]c(=O)c2c1nc(N1CCCCC1)n2CCOc1ccccc1 | inactive |
| O=c1nc(N/N=C/C=C/c2ccccc2)cn[nH]1 | 14.1 µM (active) |
| COc1cc(NS(=O)(=O)c2cc(Br)cc3c2N(C(=O)C2CC2)CC3)cc(OC)c1 | 12.6 µM (active) |
| CC(OC(=O)/C=C/c1ccco1)C(=O)NC1CCCCC1C (stereo not drawn) | inactive |
| CC1C/C(=N/Nc2ccc([N+](=O)[O-])cc2[N+](=O)[O-])CC(C)(C)C1 (stereo not drawn) | inactive |
| COc1ccc(CNC(=O)C[C@H]2C[C@H](C(=O)N(C(C)C)C(C)C)[C@@]3(C)c4[nH]c5ccc(Cl)cc5c4CCN3C2=O)cc1OC | inactive |
| CCN(CC)CCNC(=O)c1nn(-c2ccc(Cl)cc2)c2c1CCc1cc(OC)ccc1-2 | inactive |

| Structure (SMILES) | Potency |
| --- | --- |
| Cc1ccc(NC(=O)CN2C(=O)NC3(CCCCC3C)C2=O)cc1S(=O)(=O)N1CCCCC1 (stereo not drawn) | inactive |
| c1ccc(-c2nnc(-c3ccccn3)s2)nc1 | 14.1 µM (active) |
| COc1cc(C)c(-c2[nH]ncc2-c2csc(C)n2)c(O)c1 | inactive |
| Clc1ccc(OCc2cc(-c3ccccc3)no2)c(Cl)c1 | 12.6 µM (active) |
| CC(=O)Nc1ccc(S(=O)(=O)Nc2nc3ccc(C)cc3s2)cc1 | inactive |
| CC(=O)c1ccc(NC(=O)c2cc(S(=O)(=O)N3CCOCC3)ccc2C)cc1 | inactive |
| Nc1nc2ccccc2n1C(=O)c1ccc(F)cc1 | 12.6 µM (active) |
| O=C(NCCc1ccc(F)cc1)C(=O)NCC(c1cccs1)S(=O)(=O)c1ccccc1 (stereo not drawn) | inactive |
| Cn1c(=O)n(C)c2cc(C(=O)Nc3ccc4c(c3)OCO4)ccc21 | inactive |
| COC(=O)c1c(C)oc(C)c1S(=O)(=O)NCC1CC1 | inactive |
| O=C(Nc1nc(-c2ccc(S(=O)(=O)N3CCCC3)cc2)cs1)C1COc2ccccc2O1 (stereo not drawn) | inactive |
| CCc1cccc(C)c1NC(=O)c1cc2ccccc2o1 | inactive |
| Cc1ccc(OCc2nc(-c3ccccn3)no2)c(Br)c1 | 20 µM (active) |
| CN(c1ccccc1)S(=O)(=O)c1ccc(C(=O)Nc2ccncc2)cc1 | inactive |
| CC(=O)c1ccc(-c2cc([C@H]3[C@H]4C=CC[C@@H](C)[C@@H]4C(=O)N3Cc3ccccc3)ccc2F)cc1 | inactive |
| O=C(c1ccco1)N1N=C(c2cccs2)CC1c1ccccc1O (stereo not drawn) | inactive |
| O=C(Nc1ccc(Cl)cc1)Nc1ccccc1C(=O)O | 10 µM (active) |
| COc1ccc(-c2nsc3c(N4CCCCC4)ncnc23)cc1 | inactive |
| COc1cc(/C=C(\C#N)c2nc3ccccc3[nH]2)cc(Cl)c1OCc1ccccc1Cl | inactive |
| C=C[C@H](Cc1ccccc1)N(Cc1ccccc1)S(=O)(=O)N(Cc1ccccc1)[C@H](C=C)Cc1ccccc1 | inactive |
| Cc1ccc(NC(=O)COC(=O)C2CC2C)c(S(=O)(=O)N2CCCCC2)c1 (stereo not drawn) | inactive |
| Cc1ccccc1C(=O)N(Cc1nc(-c2ccc(Cl)cc2)no1)C(C)C | inactive |
| O=C(Nc1cccc(Cl)c1N1CCOCC1)c1cc([N+](=O)[O-])ccc1N1CCOCC1 | inactive |

| Structure (SMILES) | Potency |
| --- | --- |
| COc1ccc(CC(=O)N(Cc2ccccc2)c2ccc(C)cc2)cc1OC | inactive |
| Cc1ccc(-c2nc(CS(=O)CC(=O)N3CCN(c4ccc(F)cc4)CC3)c(C)o2)cc1 (stereo not drawn) | inactive |
| N#CC1=C(N)Nc2nc3ccccc3n2C1c1ccc(F)cc1 (stereo not drawn) | inactive |
| COc1cc(SC)ccc1C(=O)Nc1ccc(Br)cn1 | 8.91 µM (active) |
| COc1cccc(-c2sc3ccc(OC)cc3c2-c2ccc(OCCN3CCCC3)cc2)c1 | inactive |
| COc1ccc(-c2csc(N3C(=O)CNC3=S)n2)cc1 | 10 µM (active) |
| Cc1ccc(C(=O)OCC(=O)Nc2ccc(C)c(S(=O)(=O)N3CCCCC3)c2)c(O)c1 | inactive |
| COC(OC)C12c3ccccc3C(c3ccccc31)C1C(=O)N(c3cccnc3)C(=O)C12 (stereo not drawn) | inactive |
| CCOc1ccc(C(=O)N(Cc2cc(OC)c(OC)c(OC)c2)c2ccccn2)cc1 | inactive |
| COc1ccc(C(C)(O)c2nc(-c3ccncc3)cs2)cc1 (stereo not drawn) | inactive |
| O=C(C1COc2ccccc2O1)N1CCN(S(=O)(=O)c2ccccc2)CC1 (stereo not drawn) | inactive |
| CCOC(=O)NC(=O)/C(C#N)=N/Nc1c(F)cccc1F | inactive |
| Cc1c(NC(=O)c2ccc(-c3ccccc3)cc2)cccc1C(=O)O | 5.01 µM (active) |
| O=C(N/N=C/c1cccc([N+](=O)[O-])c1)c1ccc(CN2CCOCC2)cc1 | inactive |
| Cc1ccc(-n2ncc3c(N4CCCCCC4)ncnc32)cc1 | inactive |
| CC(C)C1NC(=S)N(C2CCCCC2)C1=O (stereo not drawn) | inactive |
| Cc1cccc(NC(=O)CSc2nnc(NC(=O)CN3CCOCC3)s2)c1 | inactive |
| CCOc1ccc(-c2ccc(/C=C3/C(=N)N4C=CSC4=NC3=O)o2)c([N+](=O)[O-])c1 | inactive |
| CCOC(=O)c1ccccc1NC(=O)CN1CCC(n2nnc3cc(C(F)(F)F)ccc32)CC1 | inactive |
| CCOc1ccc(CCNC(=O)c2ccc3c(c2)sc2nc(-c4ccc(F)cc4)cn23)cc1OCC | inactive |
| CCOc1ccccc1/C=N/n1c(C)nc2ccccc2c1=O | inactive |
| CCc1nc(SCC(=O)N2CCN(c3ccccc3)CC2)c2oc3ccccc3c2n1 | 25.1 µM (active) |
